The source of these data is publication PMC12136788.

Sequences and labels used below:
B1: chr9:72354534:72354635:-|3pUTR|ENSG00000107372|msi1|total|mutant (ssRNA)
RNA: GGGAGUUCUACAGUCCGACGAUCGUCCCCGUUUUUACUUUUAUUCUUAAAGCAUUCAGUUUUGCUUUCAAUUUUAUGUACCUCCGUUCUGAGUCCGACCUGCAGAUGUGUACAGACCGUUCAUAUUUAUGUAUUGCACAUAAUCAACAGAGGAUUGAGCAUCA
B2: chr9:72354534:72354635:-|3pUTR|ENSG00000107372|msi1|FALSE|unique (ssRNA)
RNA: B1 RNA with C28U, C29A, C83U, C84A, C94U, C95A, C116U, C117A
B3: chr10:95311796:95311897:-|3pUTR|ENSG00000095637|unk|FALSE|unique (ssRNA)
RNA: GGGAGUUCUACAGUCCGACGAUCCAGACAUAGAUUUUUCUGUUCAUUUAUUUUUCUUCAUUGCAGUGGAUUGAUUUGAUAAAUAGAUGUGUUGAAUUACUACAUUUGCUGUACAUAUUAUUUAAUAAACUUUAUUCAGAAUUGCAACAGAGGAUUGAGCAUCA
B4: ENSG00000070961:be:win_5651|3pUTR|ENSG00000070961|bound_else_gene|NA|bound_elsewhere_windowed (ssRNA)
RNA: GGGAGUUCUACAGUCCGACGAUCGUUUCUAGUCUUGGUUUUGCCAUUAAUGUGCUGCAUGAUCUUGGGAAAAUCAUUUACCCUAAAUAAGGGUGGUGGACUAUCUUGAAGAACCCUUUCAACUCUAAAAAUUGACCCUAUCAACAACAGAGGAUUGAGCAUCA
B5: ENSG00000165672:stop:overlap|stop_codon|ENSG00000165672|stop_codon|NA|stop_codon (ssRNA)
RNA: GGGAGUUCUACAGUCCGACGAUCCUCCUACGAUCAAGCCAAGUCCAGCUGCUUCCAAAGAGUACUUUCAGAAGGUAAAUCAGUAGAUCACCCAUGUGUAUCUGCACCUUCUCAACUGAGAGAAGAACCACAGUUGAAACCUGCCAACAGAGGAUUGAGCAUCA
B6: ENSG00000198589:be:win_3651|CDS|ENSG00000198589|bound_else_gene|NA|bound_elsewhere_windowed (ssRNA)
RNA: GGGAGUUCUACAGUCCGACGAUCCCUCACUAGAGAAACCAAAUUAAUUAAUGAUUGUCAUGGUAGUGUCUCUGAGGCUUCUUCUGAGCAAAAGAUUGCGAAGUUGGAUGUUUCCAAUGUUGCUACAGAUACUGAGAGGCUGGACAACAGAGGAUUGAGCAUCA
B7: chr1:17068045:17068226:-|3pUTR|ENSG00000117115|msi1|FALSE|unique (ssRNA)
RNA: GGGAGUUCUACAGUCCGACGAUCCUCCUUCCACUGCCUUGACUUUCUUCCUUUUUAUUCCUGGUGCCAUCUGUCCAGGCAGCUAGACAAGAACUUGUUCGCCAGCAGCCAGAUUCAGGCCUUCCCAGGGGCAUAAUAAGUGACCAACAGAGGAUUGAGCAUCA
B8: chr17:18209558:18209659:+|3pUTR|ENSG00000091542|msi1|FALSE|unique (ssRNA)
RNA: GGGAGUUCUACAGUCCGACGAUCGGUAGCUUCUAUCCACUCAGAUCCUGGAAGGCAGCAAGGUUUUGUGGAUCUAGAUUCAUUAGGAAUGUCUUCUUGUCAGCCAGGCCAGGACCCGGGCUUGCCAAGAGCAGAGGCCCUCCCCAACAGAGGAUUGAGCAUCA
B9: chr19:14119889:14120036:-|3pUTR|ENSG00000105011|msi1|FALSE|unique (ssRNA)
RNA: GGGAGUUCUACAGUCCGACGAUCAGCAGACCCACUCCAGCUUUCUGGUGUCACAGGCGGGAAUGUUAGUUAGUAGGUAGACUUAGAUCCCAUUUCUGUCCUGCUCCCAGGAAGAUUCUUAGGUCCUCUUCAAUCCAGCAGCCCCAACAGAGGAUUGAGCAUCA
B10: ENSG00000113300:stop:overlap|stop_codon|ENSG00000113300|stop_codon|NA|stop_codon (ssRNA)
RNA: GGGAGUUCUACAGUCCGACGAUCUGGAGCUCUUACUGCCUUUCCUGCCCCAAGUCAACGGCAUCCACCUUCCUGGCAGGAGGUAGUCAAGCACCUUCAGAGGACAGCCUUGAUUCACUUGUAAACUUGUGAAAAUCUGAACAUCAACAGAGGAUUGAGCAUCA
B11: chr19:14119889:14120036:-|3pUTR|ENSG00000105011|msi1|total|mutant (ssRNA)
RNA: GGGAGUUCUACAGUCCGACGAUCAGCAGACCCACUCCAGCUUUCUGGUGUCACAGGCGGGAAUGUCCGUCCGCCGGCCGACUCCGAUCCCAUUUCUGUCCUGCUCCCAGGAAGAUUCUCCGGUCCUCUUCAAUCCAGCAGCCCCAACAGAGGAUUGAGCAUCA
B12: ENSG00000147536:stop:overlap|stop_codon|ENSG00000147536|stop_codon|NA|stop_codon (ssRNA)
RNA: GGGAGUUCUACAGUCCGACGAUCUCCGCUACGUCCUCAGCAGCUACUUGCGGUGUCGCCUCAUGAAGUUCCCAAACCAGAUCUAGAUUCUUACGUGUUUCUGAGAGUGAGAGAACGACAAGAAAACAUACUGGUAGAACCAGACAACAGAGGAUUGAGCAUCA
B13: chr2:1633339:1633490:-|3pUTR|ENSG00000130508|msi1|total|mutant (ssRNA)
RNA: GGGAGUUCUACAGUCCGACGAUCUUCAUAAGCCACAUUCCGAAACAGGUUUGCUUUCAGCUGUCACUUGCACACAUACUGCCCCGUUGUGAACCAAAUGUGAAAAAACCUCCUUCAUCCCAUUGUGUAUCUGAUACCUGCCGACAACAGAGGAUUGAGCAUCA
B14: chr20:50583650:50583751:+|3pUTR|ENSG00000196396|msi1|FALSE|unique (ssRNA)
RNA: GGGAGUUCUACAGUCCGACGAUCUUCCUAAGCCUGUUGCUGAAGUCAUUGUCGCUCAGCAAUAGGGUGCAGUUUUCCAGGAAUAGGCAUUUGCCUAAUUCCUGGCAUGACACUCUAGUGACUUCCUGGUGAGGCCCAGCCUGUCAACAGAGGAUUGAGCAUCA
B15: chr8:17644361:17644462:-|3pUTR|ENSG00000129422|msi1|FALSE|bound_elsewhere (ssRNA)
RNA: GGGAGUUCUACAGUCCGACGAUCCAACAUUGUGAUGUCAGUAUUUACUAAUCUACAUUCAGUGGCUGUACAAAUAACAGCUGUAGUAAGAAGAGAUUCAGGAUGCUAGAGGUGAAUAUUUGGGUCAUUUACAUGUACACUACACAACAGAGGAUUGAGCAUCA
B16: chr15:44665791:44665971:-|CDS|ENSG00000229474|control|control|control (ssRNA)
RNA: GGGAGUUCUACAGUCCGACGAUCGAUCUGUUUGUUCUGGAAUACGUGUAUGUGGGAAGUUGAAUCAUCAGACACUAGCUACAUAGACUAUGUUUACAGGGAUCCAGAGAGUCUGAAGACAUUUCUUAUGCCUUUAUAUAUUGGCAACAGAGGAUUGAGCAUCA
B17: chr4:75800632:75800752:+|CDS|ENSG00000138768|unk|total|mutant (ssRNA)
RNA: GGGAGUUCUACAGUCCGACGAUCAAACAACUGAUUGAGAAGAGGAUUGGCAAAGAGAAUUUCACCGAGAAACCCGGAUUUAUCCGCAAACAUGAGUUGUAUUCCAGAGCAUCUCAGAAACCCCAGCCAAACUUUCCCAGUCCACAACAGAGGAUUGAGCAUCA
B18: chr3:45095346:45095568:-|CDS|ENSG00000163814|control|control|control (ssRNA)
RNA: GGGAGUUCUACAGUCCGACGAUCAAACAGAGCCGCAAGUUUGUCCCUGGCUGUUUCGUGUGUCUAGAAUCUCGGACCUGCAGUAGCAACCUCACCCUGACAUCUGGCUCCAAACACAAAAUCUCCUUCCUUUGUGAUGAUCUGCAACAGAGGAUUGAGCAUCA
B19: chr1:17407970:17408071:-|3pUTR|ENSG00000179051|msi1|total|mutant (ssRNA)
RNA: GGGAGUUCUACAGUCCGACGAUCGGGUACCGUUCUGCUGACCCAGCUCCCUUCCGUCACGUUUGCUUGGCUCUGGUACCAAACCGUUGGGAUUACCGAAGAGUCCCCUUCCUUGCGUGUCAGCACGGAUGCUGUGACUGCCACCAACAGAGGAUUGAGCAUCA
B20: chr9:19276226:19276327:+|CDS|ENSG00000137145|unk|total|mutant (ssRNA)
RNA: GGGAGUUCUACAGUCCGACGAUCCUUUGUCGCCGCUGGUCUCACUGACACAUCUACUCUUUUGGAUCAAGAAAUAAAUCGUUCCGAUACUAAGUCAACUGGACCUAAAGCUCCAAUUACAGACAUUGCCAUUAUUAUCAAAUCCAACAGAGGAUUGAGCAUCA

Positions count from the first letter of the chain named. The full ranking holds about 5,800 sequences; the median of “enrichment r” is about 0.54, and the highest 2% start at about 16. The entries come from a sample that favours the highest values as a whole.

MSI1 full-length, sequence (Q61474 whole entry): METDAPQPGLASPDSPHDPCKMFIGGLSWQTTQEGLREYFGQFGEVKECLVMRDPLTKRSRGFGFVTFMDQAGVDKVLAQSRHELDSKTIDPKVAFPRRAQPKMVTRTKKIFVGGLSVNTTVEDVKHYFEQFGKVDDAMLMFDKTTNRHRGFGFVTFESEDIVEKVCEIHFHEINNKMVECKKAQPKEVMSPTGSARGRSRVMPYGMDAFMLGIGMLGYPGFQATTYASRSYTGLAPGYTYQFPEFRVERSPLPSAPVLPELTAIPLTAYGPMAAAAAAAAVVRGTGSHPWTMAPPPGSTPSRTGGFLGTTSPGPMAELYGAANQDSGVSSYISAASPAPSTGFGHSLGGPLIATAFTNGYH

The assay has as its target MSI1 full-length (mouse, UniProt Q61474 1-362). As to the kind of experiment: nsRBNS (natural sequence RNA bind-n-seq); RBNS binding buffer (assumed for nsRBNS): 25 mM Tris pH 7.5, 150 mM KCl, 3 mM MgCl2, 0.01% Triton X-100, 500 ug/ml BSA, 20 U/ml SUPERase-In, 4 C; UNK is unkempt and MSI1 is Musashi-1; names of the RNAs are library labels; protein concentration not given here; high values mean tight binding.
Molecule B1 registered a binding signal of 1.52 enrichment R.
Next, B2: 42.6 enrichment R; B3: 2.8 enrichment R.
Next, B4: 0.357 enrichment R; B5: 0.684 enrichment R; B6: 0.605 enrichment R.
Next, B7: 0.526 enrichment R; B8: 1.93 enrichment R.
In the case of B9, the binding signal came out at 38.2 enrichment R.
Next, B10: 38.7 enrichment R; B11: 0.641 enrichment R; B12: 26.3 enrichment R.
B13 yielded a binding signal of 0.388 enrichment R.
Regarding B14, the binding signal was found to be 0.237 enrichment R.
Next, B15: 0.442 enrichment R.
Next, B16: 0.282 enrichment R; B17: 0.541 enrichment R; B18: 0.476 enrichment R.
Next, B19: 0.479 enrichment R.
With B20, the binding signal stood at 0.315 enrichment R.
